Source: PubChem
GAA glycogen – qHTS Assay for Inhibitors and Activators of Human alpha-Glucosidase Cleavage of Glycogen; Lysosomal alpha-glucosidase (Homo sapiens), P10253; recombinant GAA, glycogen substrate, Amplex Red glucose oxidase fluorescence; Potency, µM (top dose mostly 76.4 µM), inactives show at the top dose activity change, negative = inhibition, most hits filed as inhibitors; 300,000 tested, 0.38% active; AID 2100, 2009;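 further: potency means the concentration at half of the fitted maximal effect; 0% = full enzyme reaction and -100% = no-enzyme basal signal; the screen sought inhibitors and activators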
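Natural-substrate format: glycogen cleavage by 4 nM human enzyme, glucose read by Amplex Red coupling (Ex 573, Em 610 nm). Normalized to enzyme and no-enzyme controls.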
N370S GC mod – qHTS Assay for Inhibitors and Activators of N370S glucocerebrosidase as a Potential Chaperone Treatment of Gaucher Disease. Lysosomal acid glucosylceramidase (Homo sapiens), P04062. N370S GC spleen homogenate, 4MU-glucoside fluorescence. Potency, µM (titrated, usually from 59.4 µM), for inactives: at the highest dose activity change, negative = inhibition, hits mostly inhibitors. 330,000 tested, 0.092% active;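 further: potency means the concentration at half of the fitted maximal effect; 0% = full enzyme activity and -100% = no enzyme basal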
GLA spleen mod – qHTS Assay for Inhibitors and Activators of Human alpha-Galactosidase From Spleen Homogenate; Alpha-galactosidase A (Homo sapiens), P06280; human spleen homogenate, 4MU-alpha-Gal fluorescence, 40 min; Potency, µM (series often up to 80 µM), without a hit: at the highest dose activity change, negative = inhibition, most hits filed as inhibitors; 240,000 tested, 0.008% active;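 further: potency means the concentration at half of the fitted maximal effect; 0% = enzyme with vehicle and -100% = no enzyme basal signal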
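Fluorogenic readout (Ex 365/Em 440 nm) of 4-methylumbelliferone released from 1 mM 4-MU-alpha-galactoside by spleen homogenate, 40 min at 37C, pH 5.0. Data normalized to no-enzyme and enzyme controls; Hill-equation AC50 from compound titrations.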
GAA inh – qHTS Assay for Inhibitors of Human alpha-Glucosidase as a Potential Chaperone Treatment of Pompe Disease. Potency, µM (titrated, usually from 76.9 µM), for inactives: top-dose activity change, negative = inhibition, actives largely listed as inhibitors. Lysosomal alpha-glucosidase (Homo sapiens), P10253. 200,000 tested, 0.005% active. purified human GAA, 4-MU-alpha-glucoside fluorescence;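 further: potency means the concentration at half of the fitted maximal effect; plate controls were uninhibited enzyme wells for no effect and no-enzyme background for full effect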
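Compounds are titrated up to 77 uM against 4 nM human enzyme. Substrate 4-methylumbelliferyl-alpha-D-pyranoside (400 uM) reacts 20 min at room temperature in pH 5.0 buffer; liberated 4-methylumbelliferone is read at 440 nm.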
GLA inh pH 4.5 – qHTS Assay for Inhibitors of Human alpha-Galactosidase at pH 4.5; AID 1467, 2008; Alpha-galactosidase A (Homo sapiens), P06280; activity change, negative = inhibition, % at 105 µM; purified enzyme, 4-MU-alpha-Gal fluorescence, pH 4.5; 230,000 tested, under 10 active;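 further: 0% = full activity with enzyme and -100% = basal without enzyme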
Target sequence (P06280 whole entry, looked up): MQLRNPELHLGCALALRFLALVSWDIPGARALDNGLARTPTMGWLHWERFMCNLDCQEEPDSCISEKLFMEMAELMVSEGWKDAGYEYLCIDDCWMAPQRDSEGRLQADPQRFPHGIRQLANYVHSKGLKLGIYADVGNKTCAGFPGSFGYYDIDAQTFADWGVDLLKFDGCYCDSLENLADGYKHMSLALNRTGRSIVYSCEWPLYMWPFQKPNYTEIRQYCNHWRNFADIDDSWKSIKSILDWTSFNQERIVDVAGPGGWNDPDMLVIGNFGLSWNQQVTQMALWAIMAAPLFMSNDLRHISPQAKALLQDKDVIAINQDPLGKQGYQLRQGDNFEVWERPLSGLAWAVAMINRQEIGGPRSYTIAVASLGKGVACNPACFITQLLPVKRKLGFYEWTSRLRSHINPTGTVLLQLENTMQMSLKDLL
aGlu spleen mod – qHTS Assay for Inhibitors and Activators of Human alpha-Glucosidase From Spleen Homogenate | Lysosomal alpha-glucosidase (Homo sapiens), P10253 | human spleen homogenate, 4-MU-alpha-glucoside fluorescence | Potency, µM (series often up to 79.9 µM), inactives show at the highest dose activity change, negative = inhibition, hits mostly inhibitors | 240,000 tested, 0.006% active;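 further: potency means the concentration at half of the fitted maximal effect; 0% = enzyme with vehicle and -100% = no enzyme basal signal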
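Human spleen homogenate (1 ug) incubated with compounds and 1 mM 4-methylumbelliferyl-alpha-D-glucopyranoside in pH 5.0 citrate/phosphate buffer, 37 C, 40 min. Stopped at pH 10; 4-MU fluorescence (Ex 365/Em 440 nm); AC50 by Hill fit.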
Active calls of the source: *; [ ] = remark or other dose. Compounds with a hit are over-represented: about 0.41% of the library has one in this group of screens. The call rests on the fitted dose curve; in most records, active means well fitted curve in the direction sought with a large enough effect; inconclusive means small, poorly fitted or top-dose-only effect, or another doubt; inactive means no such curve, though single readings can be large; an effect the other way counts as inactive or inconclusive.

`Cc1ccc(-c2nc3cnccn3c2Nc2ccc3c(c2)OCO3)o1` gave GAA glycogen 7.9µM*, N370S GC mod 0%, GLA spleen mod -8%, GAA inh inconclusive, GLA inh pH 4.5 inconclusive and aGlu spleen mod -6%.
CNc1ncnc2c1ncn2[C@H]1C[C@H](O)[C@@H](CO)O1 was read as N370S GC mod 2%, GLA spleen mod -2% and aGlu spleen mod 2%.
CCOc1ccc(Nc2nc(Cc3nnc(SCC(=O)NC4CCCCC4)n3C)cs2)cc1 was read as GAA glycogen inconclusive, N370S GC mod -3%, GLA spleen mod 7%, GAA inh 0%, GLA inh pH 4.5 11 and aGlu spleen mod -5%.
Screening Cc1ccc2[nH]c(=O)c3cc(C(=O)N4CCN(c5ccccc5F)CC4)sc3c2c1 returned GAA glycogen 8%[76.3 µM].
COc1cc(N(C)C)cc(CN(C)CCc2ccc([N+](=O)[O-])cc2)c1O was read as N370S GC mod -9%, GLA spleen mod -15% and aGlu spleen mod -8%.
`CC(=O)C1=C(c2ccccc2)NC(=S)NC1c1ccc(O)c(O)c1` (configuration not stated) gave GAA glycogen 3.2µM*, N370S GC mod -8%, GLA spleen mod -1%, GAA inh 4%, GLA inh pH 4.5 -5 and aGlu spleen mod -1%.
Screening Cc1ccc(Nc2nc3c([nH]2)c(=O)n(C)c(=O)n3C)cc1 returned GAA glycogen 20µM*, N370S GC mod 9%, GLA spleen mod 13%, GAA inh 8%, GLA inh pH 4.5 -5 and aGlu spleen mod -19%.
Cc1c(CNCc2ccc(Cl)cc2)c(C(=O)O)c(C)n1Cc1ccc(F)cc1 was read as GAA glycogen -13%[76.3 µM].
Cc1cc(NC(=O)c2ccc(Br)o2)cc(-c2nc3ccccc3o2)c1O was read as GAA glycogen -10%[76.3 µM].
`CCN(C(=O)Cn1nc(Cc2cccnc2)c2ccccc2c1=O)c1cc(C)ccc1C` gave GAA glycogen 13%[76.3 µM].
CC12C=C(/C=C/c3ccccc3)C(C)(C1)C(c1ccccc1)CC2=O (configuration not stated) was read as N370S GC mod 4%[12.8 µM], GLA spleen mod -1%[17.5 µM] and aGlu spleen mod -1%[17.4 µM].
`Cc1ccccc1-c1nccc(NCc2cccs2)n1` gave N370S GC mod 4.5µM*, GLA spleen mod -5% and aGlu spleen mod 4%.
`CCOc1cc(CNc2ccc(N3CCOCC3)cc2)cc(Br)c1OCC` gave GAA glycogen -2%, N370S GC mod -7%, GLA spleen mod -8%, GAA inh -6%, GLA inh pH 4.5 -8 and aGlu spleen mod -3%.
For Cc1ccc(CNC(=O)CCCc2nnc3n(CC(C)C)c(=O)c4sccc4n23)cc1 the results were GAA glycogen 16%[76.3 µM].
Screening OCc1ccccc1O[C@H]1OC(CO)C(O)C(O)C1O (some centres not stated) returned N370S GC mod -2%, GLA spleen mod 2%, GLA inh pH 4.5 4 and aGlu spleen mod 6%.
`COC(=O)[C@H]1C2CC3c4[nH]c5ccccc5c4CCN3CC2CC[C@@H]1O` (some centres not stated) gave N370S GC mod -4%, GLA spleen mod -6% and aGlu spleen mod 4%.
COC(=O)NC(c1ccco1)C(C(C)=O)C(=O)OC (configuration not stated) was read as N370S GC mod -1%[12.8 µM], GLA spleen mod -1%[17.5 µM] and aGlu spleen mod 2%[17.4 µM].
`Cc1cc(/C=C2/C(=O)NN(c3ccccc3)C2=O)c(C)n1-c1ccc(O)cc1` gave GAA glycogen 9%, N370S GC mod 8.9µM*, GLA spleen mod -5%, GAA inh -4%, GLA inh pH 4.5 -11 and aGlu spleen mod -8%.
`COc1ccc(Nc2nc(-c3cccs3)nc3ccccc23)cc1` gave GAA glycogen -9%, N370S GC mod 1.1µM*, GLA spleen mod -2%, GAA inh -11%, GLA inh pH 4.5 -9 and aGlu spleen mod -8%.
Screening O=C(O)/C=C/C(=O)Nc1ccc(C(=O)c2ccccc2)cc1 returned GAA glycogen -10%, N370S GC mod 3%, GLA spleen mod 4%, GAA inh 6%, GLA inh pH 4.5 -25 and aGlu spleen mod 8%.
Screening O=C(O)COCC(=O)N1CCN(C2c3ccccc3-c3ccccc32)CC1 returned GAA glycogen -9%, N370S GC mod -15%, GLA spleen mod 5%, GLA inh pH 4.5 -3 and aGlu spleen mod -3%.
Screening Cc1cccc(NC(=S)N(CCCN2CCOCC2)Cc2ccccn2)c1 returned GAA glycogen 5%, N370S GC mod inconclusive, GLA spleen mod 0%, GAA inh -6%, GLA inh pH 4.5 2 and aGlu spleen mod -2%.
CCN(C(=O)CN1CCN(c2ccc(O)cc2)CC1)c1c(N)n(Cc2ccccc2)c(=O)[nH]c1=O was read as GAA glycogen 18µM*, N370S GC mod 3%, GLA spleen mod 6%, GAA inh -1%, GLA inh pH 4.5 8 and aGlu spleen mod 3%.
`CCCC[C@H](NC(=O)[C@@H]1CCCN1C(=O)[C@H]1CCCN1C(=O)[C@H](Cc1ccccc1)NC(=O)[C@@H](Cc1c[nH]c2ccccc12)NC(=O)[C@H](C)NC(=O)[C@H](CCCN=C(N)N)NC(=O)OC(C)(C)C)C(N)=O` gave N370S GC mod 2.8µM*, GLA spleen mod -8% and aGlu spleen mod 2%.
For NNc1nc(-c2ccccc2)cc(-c2ccccc2)n1 the results were GAA glycogen -16%, N370S GC mod 4%, GLA spleen mod -14%, GAA inh 4%, GLA inh pH 4.5 1 and aGlu spleen mod -3%.
Screening Oc1ccc(Nc2nc(-c3ccc(O)cc3)cs2)cc1 returned GAA glycogen 25µM*, N370S GC mod 16µM*, GLA spleen mod 2%, GAA inh -2%, GLA inh pH 4.5 9 and aGlu spleen mod 0%.
For O=c1[nH]cc(O)c(=O)[nH]1 the results were GAA glycogen 5µM*, N370S GC mod -1%, GLA spleen mod 4%, GAA inh -1%, GLA inh pH 4.5 2 and aGlu spleen mod 5%.
CC(=O)Nc1ccc(S(=O)(=O)Nc2nc3ccccc3nc2Nc2ccc(O)cc2)cc1 was read as GAA glycogen 18µM*, N370S GC mod -24%, GLA spleen mod 6%, GLA inh pH 4.5 -6 and aGlu spleen mod 4%.
Cc1ccc(C)c(NNC(N)=S)c1 was read as GAA glycogen 9.9µM*, N370S GC mod 2%, GLA spleen mod -1%, GAA inh -6%, GLA inh pH 4.5 -3 and aGlu spleen mod -4%.
For Cc1cc(NC2CCCCC2)nc(NCc2ccccc2)n1 the results were GAA glycogen 1%, N370S GC mod 18µM*, GLA spleen mod 4%, GAA inh 3%, GLA inh pH 4.5 -6 and aGlu spleen mod 5%.
